# Data from the supplement of paper PMC10849652.
# Of roughly 8,800 targets only a part is listed; those with a hit were picked by preference. About 0.5% of all pairs of compound and target were hits. Values without a mark were called inactive.
# Key:
# Assay in all cases: log2 fold change, soluble protein after heating vs DMSO (PISA); higher = thermal stabilisation; K562 lysate, 10 uM; active = over 0.2 and 3.5 SD of the protein, either way, in both replicates (recomputed)
# alvocidib = compound: CN1CC[C@H](c2c(O)cc(O)c3c(=O)cc(-c4ccccc4Cl)oc23)[C@H](O)C1 [alvocidib]
# Summary of the method: (§1)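 The values are log-two fold changes in thermal stability compared with solvent controls and come from duplicates. They were obtained by TMTpro 16plex LC-MS/MS, with channel sums equalised, on the supernatant after 21,000xg for 90 min. That supernatant came from crude K562 extract at 1 mg/mL protein treated with 10 μM compound for 30 min, heated for 3 min across 48°C-58°C, pooled and brought to 0.5% NP-40 at 4°C.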
# Tubastatin A = compound: CN1CCc2c(c3ccccc3n2Cc2ccc(C(=O)NO)cc2)C1 [Tubastatin A]
# Summary of the method: as §1
# [1] = compound: CNC(=O)C1=CC=CC=C1NC2=NC(=NC=C2Cl)NC3=C(C=C(C=C3)N4CCOCC4)OC
# Summary of the method: as §1
# defactinib = compound: CNC(=O)c1ccc(Nc2ncc(C(F)(F)F)c(NCc3nccnc3N(C)S(C)(=O)=O)n2)cc1 [defactinib]
# Summary of the method: as §1
# [2] = compound: CNc1nc(-c2ccc3c(N)n[nH]c3c2)cc(N2C[C@@H](C(=O)NC3CCCCC3)CC[C@H]2C)n1
# Summary of the method: as §1
# encorafenib = compound: COC(=O)N[C@@H](C)CNc1nccc(-c2cn(C(C)C)nc2-c2cc(Cl)cc(NS(C)(=O)=O)c2F)n1 [encorafenib]
# Summary of the method: as §1
# [3] = compound: COC(=O)[C@H](CCSC)NC(=O)C1=C(C=C(C=C1)NC[C@H](CS)N)C2=CC=CC=C2
# Summary of the method: as §1
# alisertib = compound: COc1cc(Nc2ncc3c(n2)-c2ccc(Cl)cc2C(c2c(F)cccc2OC)=NC3)ccc1C(=O)O [alisertib]
# Summary of the method: as §1
# [4] = compound: COc1cc2nc(-c3cc(F)ccc3O)nc(N[C@@H]3CNC[C@H]3C(C)(C)O)c2cc1OC
# Summary of the method: as §1
# gefitinib = compound: COc1cc2ncnc(Nc3ccc(F)c(Cl)c3)c2cc1OCCCN1CCOCC1 [gefitinib]
# Summary of the method: as §1
# lapatinib = compound: CS(=O)(=O)CCNCc1ccc(-c2ccc3ncnc(Nc4ccc(OCc5cccc(F)c5)c(Cl)c4)c3c2)o1 [lapatinib]
# Summary of the method: as §1
# pictilisib = compound: CS(=O)(=O)N1CCN(Cc2cc3nc(-c4cccc5[nH]ncc45)nc(N4CCOCC4)c3s2)CC1 [pictilisib]
# Summary of the method: as §1
# crizotinib = compound: C[C@@H](Oc1cc(-c2cnn(C3CCNCC3)c2)cnc1N)c1c(Cl)ccc(F)c1Cl [crizotinib]
# Summary of the method: as §1
# [5] = compound: C[C@H](C1=CC=C(C=C1)C(=O)NC2=C3C=CNC3=NC=C2)N
# Summary of the method: as §1
# duvelisib = compound: C[C@H](Nc1ncnc2nc[nH]c12)c1cc2cccc(Cl)c2c(=O)n1-c1ccccc1 [duvelisib]
# Summary of the method: as §1
# gandotinib = compound: Cc1cc(Nc2cc(CN3CCOCC3)c3nc(C)c(Cc4ccc(Cl)cc4F)n3n2)n[nH]1 [gandotinib]
# Summary of the method: as §1
# tozasertib = compound: Cc1cc(Nc2cc(N3CCN(C)CC3)nc(Sc3ccc(NC(=O)C4CC4)cc3)n2)n[nH]1 [tozasertib]
# Summary of the method: as §1
# doramapimod = compound: Cc1ccc(-n2nc(C(C)(C)C)cc2NC(=O)Nc2ccc(OCCN3CCOCC3)c3ccccc23)cc1 [doramapimod]
# Summary of the method: as §1
# bafetinib = compound: Cc1ccc(NC(=O)c2ccc(CN3CC[C@H](N(C)C)C3)c(C(F)(F)F)c2)cc1Nc1nccc(-c2cncnc2)n1 [bafetinib]
# Summary of the method: as §1
# [6] = compound: Cc1cccc(CC(=O)N2CCc3c2ccc(-c2cn(C)c4ncnc(N)c24)c3F)n1
# Summary of the method: as §1
# Chain of UniProt P45983 (P45983 whole entry, looked up): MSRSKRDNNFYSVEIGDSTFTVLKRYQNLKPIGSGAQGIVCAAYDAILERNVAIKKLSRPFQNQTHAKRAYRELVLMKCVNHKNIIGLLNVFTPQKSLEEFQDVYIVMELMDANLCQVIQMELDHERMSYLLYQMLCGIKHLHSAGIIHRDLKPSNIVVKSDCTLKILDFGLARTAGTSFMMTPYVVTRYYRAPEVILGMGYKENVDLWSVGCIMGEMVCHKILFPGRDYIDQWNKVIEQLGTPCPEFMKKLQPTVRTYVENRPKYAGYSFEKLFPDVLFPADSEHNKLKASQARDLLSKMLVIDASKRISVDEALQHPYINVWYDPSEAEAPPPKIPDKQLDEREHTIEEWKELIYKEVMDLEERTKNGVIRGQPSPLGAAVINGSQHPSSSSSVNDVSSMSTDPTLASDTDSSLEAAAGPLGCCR
# Chain of UniProt Q6ZWT7 (Q6ZWT7 whole entry, looked up): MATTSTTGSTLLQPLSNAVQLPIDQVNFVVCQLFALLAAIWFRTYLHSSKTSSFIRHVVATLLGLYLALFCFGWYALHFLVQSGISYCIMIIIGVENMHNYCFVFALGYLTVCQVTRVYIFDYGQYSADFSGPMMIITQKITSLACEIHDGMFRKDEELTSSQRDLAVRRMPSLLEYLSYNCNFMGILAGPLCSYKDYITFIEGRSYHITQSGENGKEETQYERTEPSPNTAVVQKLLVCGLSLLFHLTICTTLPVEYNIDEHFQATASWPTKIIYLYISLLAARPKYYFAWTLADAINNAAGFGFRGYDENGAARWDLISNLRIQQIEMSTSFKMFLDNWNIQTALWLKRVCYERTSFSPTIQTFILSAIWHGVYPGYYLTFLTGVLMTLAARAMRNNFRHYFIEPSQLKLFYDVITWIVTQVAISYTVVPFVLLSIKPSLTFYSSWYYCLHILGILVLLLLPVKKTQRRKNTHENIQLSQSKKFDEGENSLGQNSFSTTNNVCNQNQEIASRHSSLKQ
# Chain of UniProt Q9HD34 (Q9HD34 whole entry, looked up): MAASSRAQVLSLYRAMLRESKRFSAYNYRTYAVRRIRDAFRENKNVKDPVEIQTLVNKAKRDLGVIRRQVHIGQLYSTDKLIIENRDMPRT
# Chain of UniProt Q9Y2X0 (Q9Y2X0 whole entry, looked up): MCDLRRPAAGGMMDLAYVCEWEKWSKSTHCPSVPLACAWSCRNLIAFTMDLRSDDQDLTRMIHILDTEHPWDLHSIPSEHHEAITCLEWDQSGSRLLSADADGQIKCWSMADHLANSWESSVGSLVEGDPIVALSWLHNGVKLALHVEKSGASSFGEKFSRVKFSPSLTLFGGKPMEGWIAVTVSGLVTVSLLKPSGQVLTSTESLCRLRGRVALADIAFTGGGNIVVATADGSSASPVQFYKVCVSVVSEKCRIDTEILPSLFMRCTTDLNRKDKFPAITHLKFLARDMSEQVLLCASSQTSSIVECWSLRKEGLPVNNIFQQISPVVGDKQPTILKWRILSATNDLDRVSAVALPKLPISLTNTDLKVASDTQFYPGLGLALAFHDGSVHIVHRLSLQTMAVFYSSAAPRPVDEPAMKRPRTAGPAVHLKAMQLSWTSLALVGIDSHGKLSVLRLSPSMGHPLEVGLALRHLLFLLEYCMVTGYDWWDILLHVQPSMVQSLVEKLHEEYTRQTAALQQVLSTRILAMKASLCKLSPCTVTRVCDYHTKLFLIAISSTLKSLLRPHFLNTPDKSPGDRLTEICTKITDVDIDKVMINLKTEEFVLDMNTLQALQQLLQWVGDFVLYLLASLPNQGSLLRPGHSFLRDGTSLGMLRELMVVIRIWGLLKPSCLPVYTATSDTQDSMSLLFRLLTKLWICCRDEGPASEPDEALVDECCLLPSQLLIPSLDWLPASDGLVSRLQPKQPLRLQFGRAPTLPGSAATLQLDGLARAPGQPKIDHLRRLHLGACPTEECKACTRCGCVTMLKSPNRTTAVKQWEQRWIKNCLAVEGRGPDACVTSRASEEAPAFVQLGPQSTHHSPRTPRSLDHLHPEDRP
# Chain of UniProt Q9GZY8 (Q9GZY8 whole entry, looked up): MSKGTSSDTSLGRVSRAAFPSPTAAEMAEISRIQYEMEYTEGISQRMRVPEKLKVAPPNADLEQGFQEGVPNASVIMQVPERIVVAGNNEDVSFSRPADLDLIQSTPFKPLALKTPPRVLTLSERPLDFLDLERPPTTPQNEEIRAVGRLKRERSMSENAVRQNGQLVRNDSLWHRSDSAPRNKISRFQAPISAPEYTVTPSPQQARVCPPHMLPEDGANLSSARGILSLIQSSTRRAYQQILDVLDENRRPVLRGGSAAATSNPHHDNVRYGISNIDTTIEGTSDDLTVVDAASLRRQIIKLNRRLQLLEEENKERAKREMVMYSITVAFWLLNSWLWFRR
# Chain of UniProt Q8WV92 (Q8WV92 whole entry, looked up): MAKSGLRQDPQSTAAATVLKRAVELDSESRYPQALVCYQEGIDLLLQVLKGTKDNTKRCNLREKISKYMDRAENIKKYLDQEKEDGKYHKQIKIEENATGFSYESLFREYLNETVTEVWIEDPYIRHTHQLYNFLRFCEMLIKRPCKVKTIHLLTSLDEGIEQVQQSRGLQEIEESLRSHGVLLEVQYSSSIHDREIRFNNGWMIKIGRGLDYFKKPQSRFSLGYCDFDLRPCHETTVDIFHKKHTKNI
# Chain of UniProt Q9NSK0 (Q9NSK0 whole entry, looked up): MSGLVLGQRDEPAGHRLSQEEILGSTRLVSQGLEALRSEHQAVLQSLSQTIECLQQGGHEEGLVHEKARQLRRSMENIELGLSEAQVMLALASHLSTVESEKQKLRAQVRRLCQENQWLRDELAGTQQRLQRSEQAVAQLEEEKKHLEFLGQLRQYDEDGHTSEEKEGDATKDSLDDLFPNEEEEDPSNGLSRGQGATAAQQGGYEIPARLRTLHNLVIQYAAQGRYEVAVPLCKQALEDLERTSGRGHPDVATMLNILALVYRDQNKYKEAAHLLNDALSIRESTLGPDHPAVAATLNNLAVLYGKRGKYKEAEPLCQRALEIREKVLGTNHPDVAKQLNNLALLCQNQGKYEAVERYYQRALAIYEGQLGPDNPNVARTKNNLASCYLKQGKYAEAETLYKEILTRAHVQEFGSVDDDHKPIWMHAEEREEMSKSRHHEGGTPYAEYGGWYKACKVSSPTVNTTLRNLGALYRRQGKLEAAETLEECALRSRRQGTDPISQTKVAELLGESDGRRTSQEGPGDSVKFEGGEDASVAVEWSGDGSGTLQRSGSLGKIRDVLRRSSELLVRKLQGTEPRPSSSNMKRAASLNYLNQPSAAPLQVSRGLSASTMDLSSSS
# Chain of UniProt Q7Z4S6 (Q7Z4S6 whole entry, looked up): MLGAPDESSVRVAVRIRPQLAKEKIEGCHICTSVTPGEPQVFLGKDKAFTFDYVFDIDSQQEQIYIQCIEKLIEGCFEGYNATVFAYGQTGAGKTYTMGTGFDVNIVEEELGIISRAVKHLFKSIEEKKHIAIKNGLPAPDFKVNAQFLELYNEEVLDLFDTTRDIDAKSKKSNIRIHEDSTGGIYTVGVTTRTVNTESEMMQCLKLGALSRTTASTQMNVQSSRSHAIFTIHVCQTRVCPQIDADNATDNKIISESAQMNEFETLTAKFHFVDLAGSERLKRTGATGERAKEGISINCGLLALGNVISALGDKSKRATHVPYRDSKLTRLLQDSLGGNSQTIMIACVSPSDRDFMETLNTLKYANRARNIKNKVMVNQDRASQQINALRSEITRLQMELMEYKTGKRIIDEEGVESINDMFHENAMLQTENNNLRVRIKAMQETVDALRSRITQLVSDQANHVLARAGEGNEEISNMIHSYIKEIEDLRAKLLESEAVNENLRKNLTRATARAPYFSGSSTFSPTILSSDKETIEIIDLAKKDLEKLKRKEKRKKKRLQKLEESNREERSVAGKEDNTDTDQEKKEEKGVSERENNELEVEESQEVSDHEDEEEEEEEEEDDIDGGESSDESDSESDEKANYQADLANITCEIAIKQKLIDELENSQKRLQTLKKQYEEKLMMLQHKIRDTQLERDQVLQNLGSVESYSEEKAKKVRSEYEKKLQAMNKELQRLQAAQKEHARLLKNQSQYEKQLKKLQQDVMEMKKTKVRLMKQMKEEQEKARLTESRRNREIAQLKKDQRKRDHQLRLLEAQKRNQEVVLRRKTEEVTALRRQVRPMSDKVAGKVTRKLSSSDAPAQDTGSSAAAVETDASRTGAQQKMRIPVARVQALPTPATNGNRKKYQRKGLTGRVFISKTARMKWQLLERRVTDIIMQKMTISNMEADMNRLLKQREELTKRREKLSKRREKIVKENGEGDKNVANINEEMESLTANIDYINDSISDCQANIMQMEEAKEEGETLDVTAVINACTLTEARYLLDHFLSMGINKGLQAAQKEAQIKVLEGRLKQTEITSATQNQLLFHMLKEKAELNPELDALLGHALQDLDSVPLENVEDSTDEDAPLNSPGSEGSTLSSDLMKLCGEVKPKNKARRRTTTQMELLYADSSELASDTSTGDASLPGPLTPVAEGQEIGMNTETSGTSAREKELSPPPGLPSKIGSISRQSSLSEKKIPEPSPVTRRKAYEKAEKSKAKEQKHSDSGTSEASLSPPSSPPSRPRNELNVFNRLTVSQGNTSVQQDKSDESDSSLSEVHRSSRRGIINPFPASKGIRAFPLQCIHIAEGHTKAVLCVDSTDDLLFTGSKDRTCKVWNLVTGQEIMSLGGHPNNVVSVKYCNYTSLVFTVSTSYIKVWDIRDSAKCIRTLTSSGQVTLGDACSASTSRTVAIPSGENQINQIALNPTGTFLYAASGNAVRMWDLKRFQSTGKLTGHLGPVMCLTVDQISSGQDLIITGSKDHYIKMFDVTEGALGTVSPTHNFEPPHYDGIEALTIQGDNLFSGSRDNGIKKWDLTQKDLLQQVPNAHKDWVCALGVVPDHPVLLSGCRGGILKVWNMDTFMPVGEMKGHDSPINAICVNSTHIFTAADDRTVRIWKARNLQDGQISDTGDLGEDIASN
Target,log2 fold change (alvocidib),log2 fold change (Tubastatin A),log2 fold change [1],log2 fold change (defactinib),log2 fold change [2],log2 fold change (encorafenib),log2 fold change [3],log2 fold change (alisertib),log2 fold change [4],log2 fold change (gefitinib),log2 fold change (lapatinib),log2 fold change (pictilisib),log2 fold change (crizotinib),log2 fold change [5],log2 fold change (duvelisib),log2 fold change (gandotinib),log2 fold change (tozasertib),log2 fold change (doramapimod),log2 fold change (bafetinib),log2 fold change [6]
MICU1 isoform 3 (UniProt Q9BPX6),0.092,-0.065,0,0.026,-0.061,-0.037,-0.05,-0.025,-0.063,0.023,-0.052,-0.053,-0.107,0.253 (active),-0.007,-0.408 (active),0.049,-0.008,-0.077,-0.209
KIF2C (UniProt Q99661),0.011,-0.18,-0.006,0.018,0.002,0.004,0.096,-0.006,0.001,-0.014,0.002,-0.003,-0.007,0.004,0.011,-0.051,-0.008,0.022,0.004,-0.002
MFF isoform 2 (UniProt Q9GZY8),-0.046,-0.038,-0.052,0.027,0.024,0.068,-0.113,0.042,-0.075,0.048,0.055,0.028,0,-0.239 (active),0.022,0.106,-0.031,-0.035,-0.031,0.24
MOSPD2 (UniProt Q8NHP6),-0.028,-0.034,-0.03,0.11,-0.015,0.053,-0.026,0.125,-0.027,-0.039,0.01,-0.036,-0.041,-0.076,-0.02,0.003,0.021,0.022,-0.009,0.1
MARK3 (UniProt P27448),-0.071,-0.119,-0.188,-0.158,0.113,0.038,0.129,0.006,0.003,-0.02,0.007,-0.061,-0.206,0.043,0.011,-0.089,-0.143,-0.081,-0.088,0.049
MITD1 (UniProt Q8WV92),0.021,0.046,0.044,-0.038,-0.026,-0.04,0.143,0.041,0.018,0.022,0.003,-0.032,0.046,0.086,0.055,0.025,-0.015,-0.049,-0.118,-0.085
MAP3K4 (UniProt Q9Y6R4),-0.027,-0.113,0.366 (active),0.071,-0.018,-0.171,0.128,-0.028,-0.045,0.081,-0.02,0.009,0.033,0.064,-0.017,0.034,0.092,0.073,-0.031,-0.041
MED16 (UniProt Q9Y2X0),0.01,-0.093,0.02,-0.014,0.004,-0.011,0.038,-0.015,-0.004,0.019,-0.014,-0.154,0.03,0.167,-0.027,-0.261 (active),0.012,0.021,0.051,-0.065
MAD2L1BP isoform 3 (UniProt Q15013),0.047,-0.135,0.088,0.068,-0.012,0.138,0.234,0.052,-0.009,-0.054,0.017,-0.155,-0.094,0.022,0.048,-0.009,-0.071,0.12,-0.041,0.008
KIF21A isoform 5 (UniProt Q7Z4S6),0.106,-0.066,0.022,0.007,0.008,-0.016,0.09,-0.033,-0.002,-0.012,-0.014,-0.018,-0.021,0.157,-0.032,-0.077,0.005,0.019,-0.019,-0.062
MBOAT2 (UniProt Q6ZWT7),-0.024,0,0.079,0.002,-0.025,0.156,-0.073,-0.003,0.034,0.064,-0.067,0.061,-0.005,-0.175,0.009,0.319 (active),0.106,-0.12,-0.049,0.281
KLC4 isoform 3 (UniProt Q9NSK0),-0.01,-0.091,-0.008,0.014,-0.084,0.014,0.007,0.014,0.014,-0.028,-0.002,-0.053,-0.027,0.019,0.029,-0.074,-0.021,0.034,-0.018,0.001
LYRM4 (UniProt Q9HD34),0.013,0.068,-0.042,0,0.036,-0.008,0,0.007,0,0.008,-0.036,-0.026,-0.034,0.413 (active),0.031,-0.095,-0.021,-0.047,0.008,-0.007
MAST4 (UniProt O15021),0.042,-0.11,0.394,0.282,-0.173,-0.036,0.006,-0.043,0.032,-0.066,-0.12,0.122,0.079,-0.065,-0.089,0.374,0.274,-0.121,-0.103,0.017
MAPK8 isoform 3 (UniProt P45983),0.01,-0.111,0.541 (active),-0.07,-0.144,0.135,0,-0.022,0.003,-0.042,-0.042,0.192,-0.089,-0.022,-0.07,0.281,-0.007,-0.049,-0.014,-0.037
LYSMD3 (UniProt Q7Z3D4),-0.001,0.127,-0.045,-0.062,0.092,0.031,-0.124,0.001,0.112,0.254,-0.039,-0.039,-0.018,-0.273,0.066,0.307,0.058,0.041,-0.057,0.23
